Only some compounds are listed: those with a hit (about 3.9% of all), similar ones and a draw of the others.
BoNT-F LC inh: BoNT/F light chain protease inhibitors, primary screen, biochemical, flow cytometry, MLPCN library; actives 0.22% (n = 360,000); Botulinum neurotoxin type F light chain protease (Clostridium botulinum); Multiplex microsphere protease cleavage assay; AID 588497, 2011; inhibition, % at 10 µM; in the data active = inhibition above about 35%, passing the limit was not always enough; inconclusive = no clear call, values can overlap the other calls
SARS 3CLpro inh: SARS-CoV 3CLpro protease inhibitors, primary screen, biochemical, quenched FRET; inhibition, % at 6 µM; actives 0.14% (n = 290,000); AID 1706, 2009; Replicase polyprotein 1ab (Severe acute respiratory syndrome coronavirus), P0C6X7; recombinant SARS-CoV 3CLpro, quenched FRET peptide cleavage; in the data active = inhibition above about 12%
BoNT-A LC inh2: BoNT/A light chain protease inhibitors, primary screen, biochemical, flow cytometry, MLPCN library; Botulinum neurotoxin type A light chain protease (Clostridium botulinum A str. ATCC 3502); multiplex microsphere protease substrate cleavage; inhibition, % at 10 µM; actives 0.17% (n = 360,000)
Anthrax LF prot: Bacillus anthracis LF protease inhibitors, primary screen, biochemical, multiplex microsphere, MLPCN library | multiplex microsphere protease cleavage assay | inhibition, % at 10 µM | actives 0.12% (n = 360,000) | AID 588501, 2011
Target sequence (P15917 whole entry, looked up): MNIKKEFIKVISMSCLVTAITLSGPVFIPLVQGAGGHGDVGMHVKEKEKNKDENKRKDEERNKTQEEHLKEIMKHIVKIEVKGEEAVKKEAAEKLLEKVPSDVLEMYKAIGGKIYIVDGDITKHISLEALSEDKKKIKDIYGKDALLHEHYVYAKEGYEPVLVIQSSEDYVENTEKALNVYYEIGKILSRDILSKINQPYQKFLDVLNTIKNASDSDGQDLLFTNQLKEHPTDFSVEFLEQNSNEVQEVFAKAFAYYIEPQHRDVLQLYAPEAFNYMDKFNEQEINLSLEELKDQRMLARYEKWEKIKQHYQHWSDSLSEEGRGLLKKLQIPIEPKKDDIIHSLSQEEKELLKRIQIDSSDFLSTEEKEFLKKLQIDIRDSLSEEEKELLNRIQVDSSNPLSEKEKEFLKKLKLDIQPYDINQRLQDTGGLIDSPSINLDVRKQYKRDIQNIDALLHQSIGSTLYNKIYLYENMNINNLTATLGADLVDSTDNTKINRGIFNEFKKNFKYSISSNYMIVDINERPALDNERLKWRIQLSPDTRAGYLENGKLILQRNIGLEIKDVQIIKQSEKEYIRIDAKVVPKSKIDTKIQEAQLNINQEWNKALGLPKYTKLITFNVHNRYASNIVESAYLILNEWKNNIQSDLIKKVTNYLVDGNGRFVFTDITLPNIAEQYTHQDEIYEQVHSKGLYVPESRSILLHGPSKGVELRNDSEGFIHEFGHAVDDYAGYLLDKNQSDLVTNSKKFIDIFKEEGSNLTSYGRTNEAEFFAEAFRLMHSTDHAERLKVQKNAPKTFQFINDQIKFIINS
Autofluor counter: counter-screen for toxin protease inhibitors: compound fluorescence | compound autofluorescence counterscreen, microsphere flow cytometry; stronger effect = higher value | fluorescence intensity (concentration not given with the values) | actives 3.1% (n = 360,000) | AID 624483; in the data active = fluorescence intensity above about 16000; inconclusive = no clear call, values can overlap the other calls
DUSP3 inh: VHR1 phosphatase inhibitors, primary screen, biochemical, absorbance, uHTS; Dual specificity protein phosphatase 3 (Homo sapiens), P51452; recombinant VHR phosphatase, pNPP absorbance; inhibition, % at 13.3 µM; actives 0.52% (n = 290,000); AID 1654, 2009; in the data active = inhibition above about 50%
Of the large screens only hits and unclear results are named; the others gave an inactive call; ! = repeats disagree. Cut-off read from the data, not from the text of the source, unless noted: active = inhibition above about 30%; inconclusive = no clear call, values can overlap the other calls; inactive = below that.

C/C(=C\c1ccc(N(C)C)cc1)[N+](=O)[O-]	Autofluor counter 22567
Cc1cccc(NC(=O)CSc2nnc(-c3ccccc3C)o2)c1	Autofluor counter 18972
Cc1nn(Cc2ccc(F)cc2)c(C)c1NC(=O)c1cc(-c2ccc3c(c2)OCO3)on1	none
Cc1nc(-c2ccccc2)cs1	Autofluor counter 21622
CCCCOC(=O)c1ccc(NC(=O)CSC2=Nc3ccccc3C3CC=NN23)cc1 (configuration not stated)	Autofluor counter 22279
Cc1ccc(-c2[nH]ncc2C(=O)c2ccccc2C)c(O)c1	BoNT-F LC inh 36
NC(=O)C1CCN(C(c2ccccc2Cl)c2nnnn2Cc2ccc3c(c2)OCO3)CC1 (configuration not stated)	none
O=C(Nc1ccccn1)Nc1ccccc1Cl	none
Clc1ccc(CSc2snnc2-c2ccccc2)cc1	BoNT-F LC inh inconclusive, BoNT-A LC inh2 inconclusive, Anthrax LF prot inconclusive, Autofluor counter inconclusive
COc1ccc(NC(=O)C2CC(=O)NC3=C2C(=O)CC(C)(C)C3)cc1 (configuration not stated)	Autofluor counter 23174
CC(C)c1ccc(NC(=O)C2CC(=O)N(C(C)C)C2)cc1 (configuration not stated)	BoNT-F LC inh inconclusive
C=CCN(CC=C)c1cnn(-c2nc3ccccc3[nH]2)c(=O)c1Cl	Autofluor counter 21324
Cn1c(=O)cc(OCCCC(=O)NCc2ccc3c(c2)OCO3)c2ccccc21	none
CC(=O)Nc1cc2c(cc1NC(=O)Cn1nc(-c3ccc(F)cc3)ccc1=O)OCCO2	none
O=C(CCCCCn1c(=S)[nH]c2cc3c(cc2c1=O)OCO3)N1CCN(c2ccccc2)CC1	none
COC(=O)c1ccsc1NC(=O)CN1CCN(c2ncccn2)CC1	none (no result: BoNT-F LC inh, BoNT-A LC inh2, Anthrax LF prot, Autofluor counter)
O=C(c1ccc(Cl)s1)N1CCCC1	Autofluor counter 24368
Nc1c(C(=O)NC2CCCC2)c2nc3ccccc3nc2n1N	none
O=C(Nc1cccc(Cl)c1)Nc1nccs1	BoNT-A LC inh2 inconclusive, Autofluor counter 16192
Cn1nc(C(C)(C)C)cc1C(=O)N1CCCCC1c1cc(C(=O)Nc2ccc3c(c2)OCO3)no1 (configuration not stated)	none (no result: SARS 3CLpro inh, DUSP3 inh)
O=[N+]([O-])c1ccc(C(=Nc2cccc3ccccc23)N2CCOCC2)cc1	Autofluor counter 17545
CN(C(=O)COC(=O)c1ccc2c(c1)OCCO2)C1CCCCC1	Autofluor counter inconclusive (no result: SARS 3CLpro inh, DUSP3 inh)
COc1ccccc1CC(=O)Nc1cc(Cl)ccc1O	BoNT-A LC inh2 inconclusive, Autofluor counter 18515
CCOC(=O)N1CCN(c2c(NCc3ccc(N(C)C)cc3)c(=O)c2=O)CC1	none
CCOC(=O)N1CCN(C(=O)CCCn2c(=S)[nH]c3ccc(Br)cc3c2=O)CC1	BoNT-A LC inh2 inconclusive, Autofluor counter 20951
O=C(Nc1c(C(=O)N2CCCC2)cnn1-c1ccccc1)c1cccc(F)c1	BoNT-A LC inh2 inconclusive, Autofluor counter 21118
CCN1/C(=C/C=C/c2sc3ccccc3[n+]2CC)Sc2ccccc21	BoNT-A LC inh2 32 (no result: SARS 3CLpro inh, DUSP3 inh)
COC(=O)c1sccc1-c1ccc(C(=O)Nc2ccccc2)o1	BoNT-A LC inh2 inconclusive, Autofluor counter 19373
COc1ccc(C)cc1S(=O)(=O)NCCN1CCOCC1	none
COC(=O)Cn1c2ccc(F)cc2c2nc(C)sc21	Autofluor counter 22219
CC(C)n1ncc2c(C(=O)Nc3cccc(C#N)c3)cc(C3CC3)nc21	none (no result: SARS 3CLpro inh, DUSP3 inh)
CCOc1cc(C(=O)Nc2cccc3ncccc23)cc(OCC)c1OCC	Autofluor counter 20303
Cc1ccc(C(C(=O)NCC2CCCO2)N(C(=O)c2snc(C(N)=O)c2N)c2ccc(C)c(C)c2)o1 (configuration not stated)	none
COc1ccc(C2/C(=C(\O)c3cccc(OC)c3)C(=O)C(=O)N2c2ccccn2)cc1 (configuration not stated)	BoNT-A LC inh2 inconclusive, Autofluor counter 23419
CC(C)(CNc1ccc(C(F)(F)F)cc1[N+](=O)[O-])N1CCOCC1	none
CCc1ccc(C(O)c2ncc(-c3cccc(C(F)(F)F)c3)[nH]2)cc1 (configuration not stated)	none (no result: SARS 3CLpro inh, DUSP3 inh)
COc1ccc(-c2oc(NC(=O)CCl)c(C#N)c2-c2ccc(OC)cc2)cc1	none
Cc1occc1C(=O)Nc1ccc2c(c1)OCCO2	BoNT-A LC inh2 inconclusive, Autofluor counter 20875
O=C(O)C1CC=CCC1C(=O)N1CCN(c2nc(-c3ccccc3)c3ccccc3n2)CC1 (configuration not stated)	none
Cn1ccnc1SCC(=O)c1cccc(Br)c1	Autofluor counter 19955
CC(=O)N1C(=O)C(=C2C=C(C)OC(C)=C2)c2ccccc21	Autofluor counter 23162
O=C(N/N=C/c1ccccc1)c1n[nH]c2c1CCCC2	none
Cc1ccc(C(=O)C(OC(=O)CNS(=O)(=O)c2ccccc2)c2ccccc2)cc1 (configuration not stated)	BoNT-A LC inh2 inconclusive, Autofluor counter 19423
CCc1ccc(Cn2ncc3c(C(=O)O)cc(C)nc32)cc1	none (no result: SARS 3CLpro inh, DUSP3 inh)
Cc1ccc([N+](=O)[O-])cc1N=C(c1ccc([N+](=O)[O-])cc1)N1CCOCC1	none
CC(=O)c1ccc(NC(=O)c2cnsn2)cc1	none
CNC(=O)CSc1nc2nn(-c3ccccc3)c(=O)c-2c2n1CCCCC2	Autofluor counter 21375
CC(=O)c1cccc(NC(=O)Cc2cccs2)c1	Autofluor counter 23709
COc1ccc(/C=c2\sc3nc(-c4ccccc4OC)nn3c2=O)c(OC)c1	none
Cc1cccc(-n2nc3c(c2NC(=O)c2ccc(S(=O)(=O)N4CCOCC4)cc2)CSC3)c1C	BoNT-A LC inh2 inconclusive, Autofluor counter 23238
COC(=O)c1c(NC(=O)CN2C(=O)C(=O)N(C(C)C)C2=O)sc(C)c1C	none (no result: SARS 3CLpro inh, DUSP3 inh)
COc1ccc(O)c(C2NC(CC(C)C)(C(=O)O)C3C(=O)N(Cc4ccccc4)C(=O)C23)c1 (configuration not stated)	Autofluor counter 16430
CCCCc1cc(=O)oc2c(CN(CC)CC)c(O)c(Cl)cc12	DUSP3 inh 52.3
O=C(NC1CCCCC1)C(Cc1ccccc1)N1C(=O)C2C3CCC(C3)C2C1=O (configuration not stated)	none
Cc1cccc(NC(=O)C(=O)NCC2CCCN2S(=O)(=O)c2cccs2)c1 (configuration not stated)	none (no result: SARS 3CLpro inh, DUSP3 inh)
CCn1c(=O)n(CC)c2cc(S(=O)(=O)N3CCCCC3)c(C)cc21	none
COc1cccc(N2CCc3c(C)nc4ccc(Cl)cc4c32)c1	none
COc1ccc(S(=O)(=O)N2CCC(C(=O)NCCN3CCOCC3)CC2)cc1	none
O=c1nc2ccccc2c2n1CC(CN1CCN(c3ccc(F)cc3)CC1)N2 (configuration not stated)	none
O=C(NC1CCCCC1)N1CCCC1	Autofluor counter 21923
COc1cc2c(cc1OC)C(c1cc3cc(OC)c(OC)cc3[nH]c1=O)N(C(=O)C1CC1)CC2 (configuration not stated)	Autofluor counter 20442
